Drawing on PubChem BioAssay (EPA / NIEHS), this text covers outcome and AC50 for 15 compounds.

Each structure is given as a SMILES string. “And” between values parts separate entries of the source, which are not always exact repeats. Equal values may be shown once. The source made the active and inactive calls. The calls were made as follows: active = hit-call score of the fitted dose curve at least 0.9, where 1 is the maximum; inactive = score below 0.9.

One may read the AC50 as the concentration at which the activity in the assay is half-maximal.

Read-out in the assay: Monocyte Chemoattractant Protein-1 (MCP1), CCL2 (gene 6347)
The assay can be described thus: BSK_hDFCGF_MCP1: BioMAP Diversity Plus: hDFCGF Assay for Monocyte Chemoattractant Protein-1 (MCP1) Biomarker Activity (AID 2284285). Conditions: primary human foreskin fibroblasts. On the procedure:
BSK_hDFCGF is a cell-based, multiplexed-readout assay that uses foreskin fibroblast, a human skin primary cell, with measurements taken at 24 hours after chemical dosing in a 96-well plate.BSK_hDFCGF_MCP1 is an assay component measured in the BSK_hDFCGF assay. It measures MCP-1 antibody related to regulation of gene expression using ELISA technology.Data from the assay component BSK_hDFCGF_MCP1 was analyzed at the endpoint, BSK_hDFCGF_MCP1, in the positive analysis fitting direction relative to DMSO as the negative control and baseline of activity. Using a type of binding reporter, gain or loss-of-signal activity can be used to understand protein changes. To generalize the intended target to other relatable targets, this assay endpoint is annotated to the 'cytokine' intended target family, where the subfamily is 'chemotactic factor'.
The levels of cell surface (or secreted, indicated by the prefix "s") biomarker endpoints were measured by ELISA. Overt cytotoxicity to cells in confluent adherent cultures (all systems other than the BT system) was assessed by measuring total protein levels using sulforhodamine B (SRB) staining in parallel cultures at the time of biomarker measurements, indicated as SRB endpoints. For proliferation assays for adherent cell types, individual cell types are cultured at sub-confluence and relative cell numbers quantified by SRB staining at time points optimized for each system (48 h: 3C and CASM3C systems; 72 h: BT and HDF3CGF systems; 96 h: SAg system). SRB was performed by staining cells with 0.1% SRB after fixation with 10% TCA and reading wells at 560 nm.Viability and proliferation of PBMC (T cells) was quantified by Alamar Blue reduction for the SAg and BT systems. For PBMC viability (referred to as PBMC Cytotoxicity within the assay endpoint names), cells were plated (75,000/well in a 96-well plate) and then chemical samples added for 1 h before addition of activators, SEB and TSST-1 (20 ng/mL final concentration each). Cells were incubated for 90 h. Then, Alamar Blue (20 uL/well) (Invitrogen, Cat DAL1100) was added for 6 h, and the plates were read with a fluorescence microplate reader at 546/580 nm (excitation/emission). For PBMC proliferation, cells were plated and activated as above but incubated for only 16 h prior to addition of Alamar Blue. Plates were read after 6 h.
Regarding `FC(F)(F)C(F)(C(F)(F)F)C(F)(F)C(F)(F)CC1CO1` (stereo not given), the result was inactive.
On the same count and under the same terms, the result for `O=C(O)C=CC(F)(C(F)(F)F)C(F)(F)F` reads “inactive”; that for `NC(=O)C(F)(F)C(F)(F)F`, “inactive”.
On the same count and under the same terms, the result for `O=C(O)C(F)(F)C(F)(F)C(=O)O` reads “inactive”.
Take `C=CC(=O)OCC(F)(F)C(F)F`: the AC50 was 40.7 µM (active) and 41.8 µM (active).
As for `O=C(O)C(F)(OC(F)(F)C(F)(F)C(F)(F)F)C(F)(F)F` (stereo not given), the result was inactive.
The same measure, in the same setting: the result for `O=C(O)C(F)(F)OC(F)(F)C(F)(F)OC(F)(F)C(=O)O` reads “inactive”; that for `OCC(F)(F)OC(F)(F)C(F)(F)OC(F)(F)C(F)(F)OC(F)(F)F`, “inactive”.
Still for that read-out and setting: the value for `O=C(O)C(F)(F)OC(F)(F)C(F)(F)OC(F)(F)F` was “inactive”; that for `CC(O)C(F)(F)C(F)(F)F` (stereo not given) was “inactive”.
On the same count and under the same terms, the result for `O=S(=O)(F)C(F)(F)C(F)(F)C(F)(F)C(F)(F)C(F)(F)C(F)(F)C(F)(F)C(F)(F)F` reads “inactive”.
Turning to `OCC(F)(F)OC(F)(F)C(F)(F)OC(F)(F)C(F)(F)OC(F)(F)CO`, the AC50 is 30 µM (active) and 23.7 µM (active).
For `COP(=O)(CCC(=O)NCO)OC`, the outcome was inactive.
Same read-out and setting: the result for `OCC(F)(F)OC(F)(F)C(F)(F)OC(F)(F)CO` reads “inactive”; that for `COC(=O)C(F)(F)C(F)(F)OC(F)(C(F)(F)F)C(F)(F)OC(F)=C(F)F` (stereo not given), “inactive”.
